We go through 19 compounds from PubChem BioAssay (NCI).

Holding throughout (assay): NCI-60 one-dose screen, 48 h (100 = growth as untreated, 0 = no growth, -100 = all killed)
Details in all cases: 10 µM unless noted

The test system of experiment [1] is T-47D breast.
The test system of experiment [2] is BT-549 breast.
Experiment [3] has as its system MDA-MB-435 melanoma.
Experiment [4] relates to MCF7 breast.
The subject of experiment [5] is HCT-116 colon.
Experiment [6] relates to HCC-2998 colon.
The subject of experiment [7] is KM12 colon.

Compounds without any hit were thinned out: in the full panel of roughly 83,000, 20% have a hit.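 Growth was measured after 48 h exposure to one concentration of compound in 96-well plates. Values under 10 count as active.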 Values without a mark were called inactive. The source made the active and inactive calls.

As to `O=C(/C=C/c1cn(-c2ccccc2)nc1-c1ccccc1)CCC(=O)NO`, the growth is 96.7% in experiment [1]; 101% in experiment [2]; 112% in experiment [3]; 91.6% in experiment [4]; 84% in experiment [5]; 111% in experiment [6]. Also, the growth in experiment [7] was 96.9%.

`COc1ccc(C2CC(n3ccnc3)c3cc(OC)c(OC)c(OC)c32)cc1O` (configuration not stated): the growth was 94.3% in experiment [1]; 90.4% in experiment [2]; 5% (active) in experiment [3]; 44.8% in experiment [4]; 81.1% in experiment [5]; 99.2% in experiment [6]. Further, the growth in experiment [7] was 50.6%.

On to `Clc1ccc(-c2cc(-c3ccccc3)nc(N3CCN(CCCNc4ccnc5cc(Cl)ccc45)CC3)n2)cc1`, for which the growth was -56.1% (active) in experiment [1]; 100% in experiment [2]; -61.8% (active) in experiment [3]; -18.5% (active) in experiment [4]; -73.4% (active) in experiment [6]; 3.69% (active) in experiment [7].

As to `Cc1oc(-c2ccc(Cl)cc2)nc1C1=NN(C(=O)c2ccncc2)C(c2ccccc2)C1` (configuration not stated), the growth was 97% in experiment [1]; 89.7% in experiment [2]; 95.9% in experiment [3]; 94% in experiment [4]; 93.8% in experiment [5]; 102% in experiment [6]. Also, in experiment [7], the growth is 90.6%.

For `Cc1ccc2c(c1)nc(C)n2-c1ncnc2c1CC(C)c1cc(O)ccc1N2C` (configuration not stated), the growth in experiment [1] was 33.6%; in experiment [2], 40.8%; in experiment [3], 3.76% (active); in experiment [4], 19.8%; in experiment [5], 15.4%; in experiment [6], 78.4%. Besides, in experiment [7], the growth is 35.6%.

In the case of `CCOC(=O)c1cnn(CC(C)O)c1NC(=O)NCc1ccccc1C(F)(F)F` (configuration not stated), the growth was 105% in experiment [1]; 91.4% in experiment [2]; 104% in experiment [3]; 95.5% in experiment [4]; 84.8% in experiment [5]; 93.8% in experiment [6]. For the same compound, the growth in experiment [7] was 99.4%.

In the case of `O=C1CCCC1[n+]1ccccc1` (configuration not stated), the growth is 43.5% in experiment [1]; 84.3% in experiment [2]; 106% in experiment [3]; 93% in experiment [4]; 79.6% in experiment [5]; 107% in experiment [6]. Further, the growth in experiment [7] is 97.6%.

In the case of `FC(F)(F)c1[nH]ncc1-c1nc2ccc3[nH]ncc3c2c2c1CCCC2`, the growth in experiment [1] was 0% (active); in experiment [2], -24% (active); in experiment [3] it was 32.1%; in experiment [4] it was 1.69% (active); in experiment [5] it was 1.68% (active); in experiment [6], 5.29% (active). Also, in experiment [7], the growth was 11.1%.

As for `CCCC(=O)NC(c1ccc2c(c1)OCO2)c1cc(Cl)c2cccnc2c1O` (configuration not stated), the growth in experiment [1] is 23%; in experiment [2] it was 63.3%; in experiment [3], 37.5%; in experiment [4], 17.5%; in experiment [5], 23.1%; in experiment [6] it was 43.1%. Also, in experiment [7], the growth is 33.9%.

As to `COCCOC(C)C(/C=N/NC(N)=S)=N/NC(N)=S` (configuration not stated), the growth in experiment [1] was 28.7%; in experiment [2] it was 90.1%; in experiment [3] it was 87.4%; in experiment [4], 19.2%; in experiment [5] it was 6.21% (active); in experiment [6] it was 94.2%. Moreover, in experiment [7], the growth is 92.2%.

As to `O=C(NCCCCCCNC(=O)OCc1ccc2c(Cl)cc(Cl)c(O)c2n1)OCc1ccc2c(Cl)cc(Cl)c(O)c2n1`, the growth in experiment [1] is -48.5% (active); in experiment [2] it was -14.4% (active); in experiment [3], -82.9% (active); in experiment [4], -36.7% (active); in experiment [5], -54.7% (active); in experiment [6] it was -88.3% (active). Besides, in experiment [7], the growth is -74.6% (active).

`COC(=O)c1nc(-c2ccccc2)oc1S(=O)(=O)N1CCCC(C)C1` (configuration not stated): the growth in experiment [1] was 69.2%; in experiment [2], 75%; in experiment [3], 84.5%; in experiment [4] it was 47.3%; in experiment [5], 63.9%; in experiment [6], 104%. In addition, the growth in experiment [7] is 97.7%.

For the compound `CC(C)(C)OC(=O)CN1CCc2c(sc3ncnc(N4CCN(c5ccc(F)cc5)CC4)c23)C1`, the growth in experiment [1] was 63.9%; in experiment [2] it was 76.1%; in experiment [3], 93.3%; in experiment [4] it was 90.6%; in experiment [5], 87.3%; in experiment [6], 100%. In addition, the growth in experiment [7] is 83%.

Turning to `Cc1ccc(-c2csc(NC(=O)CSc3nc(N)cc(N)n3)n2)cc1`, the growth is 19.6% in experiment [1]; 52.1% in experiment [2]; 63.2% in experiment [3]; 50.6% in experiment [4]; 41.8% in experiment [5]; 86.8% in experiment [6]. Also, in experiment [7], the growth is 77.5%.

Regarding `c1ccc(-c2ccc3c(c2)C2(CCNCC2)CN3)cc1`, the growth is 80.3% in experiment [1]; 99.3% in experiment [2]; 106% in experiment [3]; 80.2% in experiment [4]; 87.1% in experiment [5]; 103% in experiment [6]. Moreover, the growth in experiment [7] was 87.7%.

Take `O=c1ccc2ccc(OCCN3CCCCC3)cc2o1`: the growth in experiment [1] was 95.5%; in experiment [2] it was 100%; in experiment [3] it was 101%; in experiment [4] it was 106%; in experiment [5], 89%; in experiment [6] it was 98%. Further, the growth in experiment [7] is 104%.

For the compound `COc1cc(Cc2cc(OC)c(O)c(OC)c2)cc(OC)c1O`, the growth in experiment [1] is 109%; in experiment [2], 87.8%; in experiment [3], 2.4% (active); in experiment [4] it was 68.1%; in experiment [5], 85.6%; in experiment [6] it was 73.5%. The growth in experiment [7] was 55.7%.

Regarding `CC(C)c1ccc2c(c1)CC[C@H]1[C@](C)(C(=O)OCC#CCN3CCCC3)CCC[C@]21C`, the growth is 63.4% in experiment [1]; 93.4% in experiment [2]; 82.9% in experiment [3]; 73.9% in experiment [4]; 48.5% in experiment [5]; 86.9% in experiment [6]. In addition, in experiment [7], the growth is 81.4%.

With `COc1cc(/C=C2\C(=O)N(CCCOc3cc(O)c4c(=O)cc(-c5ccccc5)oc4c3)c3ccccc32)cc(OC)c1O`, the growth was 44.6% in experiment [1]; 49.7% in experiment [2]; -35.1% (active) in experiment [3]; 48.9% in experiment [4]; 63.7% in experiment [5]; 82.9% in experiment [6]. In addition, the growth in experiment [7] is 62.2%.
